{"source": "PubChem BioAssay (EPA / NIEHS)", "note": "A structure can be active in one record and inactive in another. The source made the active and inactive calls. Rule for the calls: active = hit-call score of the fitted dose curve at least 0.9, where 1 is the maximum; inactive = score below 0.9."}
{"tested_on": "SRD5A2 (gene 6716)", "test": "CCTE_Deisenroth_5AR_NBTE_ratio: CCTE's 5alpha-reductase NanoBRET Target Engagement Assay - Ratio, Deisenroth Lab (AID 2284322)", "details": "actives raise or lower the signal", "protocol": "CCTE_Deisenroth_5AR NBTE (5alpha-reductase NanoBRET Target Engagement Assay) is a cell-based, single-readout assay that uses HEK293T, a human kidney cell line, with measurements taken at 5 hours after chemical dosing in a 384 well plate. This assay includes a primary and secondary screen as well as an autofluorscence screen.CCTE_Deisenroth_5AR NBTE_ratio is one of four assay components calculated from the CCTE_Deisenroth_5AR NBTE assay. It is designed to measure the ratio of target acceptor fluorophore resonance to donor bioluminescent signals.Data from the assay component CCTE_Deisenroth_5AR NBTE_ratio was analyzed into 1 assay endpoint. This assay endpoint, CCTE_Deisenroth_5AR NBTE_ratio, was analyzed with bidirectional fitting relative to DMSO as the negative control and baseline of activity. Using a type of inducible reporter, gain or loss-of-signal activity can be used to understand changes in 5alpha-reductase catalytic function. Furthermore, this assay endpoint can be referred to as a primary readout. To generalize the intended target to other relatable targets, this assay endpoint is annotated to the misc protein intended target family, where the subfamily is 5-alpha reductase.\nFor transient expression of the SRD5A2-NanoLuc fusion protein, HEK293T cells are reverse transfected with pNLF1-C-SRD5A2 expression vector and incubated for 20 hours to facilitate fusion protein expression. For assay setup, 384-well non-binding surface (NBS) microplates are pre-dispensed with test chemical across an 8-point concentration series (10 nM - 29.9 uM) with two technical replicates per run. Cell suspensions are dispensed into the microplates and incubated with test chemical for a duration of three hours. Following pre-incubation with test chemical, the testosterone tracer is dispensed into each well and incubated an additional two hours. The total incubation period with test chemical is five hours, with testosterone tracer added the final two hours to reach target engagement equilibrium. For the NanoBRET endpoint measurements, a solution of Nano-Glo substrate and extracellular NanoLuc inhibitor solution is added to each test well and immediately scanned on a plate reader configured with multichromatic emission settings for donor luminescence ([…]) and acceptor fluorescence ([…]). DMSO solvent controls are included as baseline control. Plate-matched samples are run with mock tracer conditions or testosterone tracer to discriminate any potential non-specific substrate interference."}
{"smiles": "CCN(Cc1cccc(S(=O)(=O)O)c1)c1ccc(C(=C2C=CC(=[N+](CC)Cc3cccc(S(=O)(=O)O)c3)C=C2)c2ccccc2S(=O)(=O)[O-])cc1", "AC50": "2.9 µM (active)"}
{"smiles": "CN(C[C@@H](CC[N+]12CCC(C3CCCCC3)(CC1)CC2)c1ccc(Cl)c(Cl)c1)C(=O)c1cc(C(F)(F)F)cc(C(F)(F)F)c1", "AC50": "76 µM (active)"}
{"smiles": "CO[C@H]1/C=C/O[C@@]2(C)Oc3c(C)c(O)c4c(O)c(c(/C=N/N5CCN(C)CC5)c(O)c4c3C2=O)NC(=O)/C(C)=C\\C=C\\[C@H](C)[C@H](O)[C@@H](C)[C@@H](O)[C@@H](C)[C@H](OC(C)=O)[C@@H]1C", "AC50": "54.3 µM (active)"}
{"smiles": "COc1cc(C(=O)NC2CCN(C)CC2)ccc1Nc1ncc2c(n1)N(C1CCCC1)CC(F)(F)C(=O)N2C", "outcome": "inactive"}
{"smiles": "O=c1c(-c2ccc(O)cc2)coc2cc(O)cc(O)c12", "outcome": "inactive"}
{"smiles": "CCN(CC)C(=O)c1cc(S(=O)(=O)Cc2ccccc2)c(N2CCC(c3ccccc3)CC2)cc1N(CC)CCN(C)C", "outcome": "inactive", "AC50": "17.3 µM (active)"}
{"smiles": "CN(C)c1ccc(C(=C2C=CC(=[N+](C)C)C=C2)c2ccc(N(C)C)cc2)cc1", "AC50": "0.593 µM (active)"}
{"smiles": "CN1C(=O)CC[C@H]1c1cccnc1", "outcome": "inactive"}
{"smiles": "CCCCCCCCOC(=O)c1cc(O)c(O)c(O)c1", "AC50": "1.59 µM (active)"}
{"smiles": "CN1C(=O)N(c2ccccc2Br)Cc2cnc(Nc3ccc4c(c3)OCC(CO)O4)nc21", "note": "(stereo not given)", "outcome": "inactive"}
{"smiles": "O=c1[nH]sc2ccccc12", "AC50": "75 µM (active)"}
{"smiles": "NCc1cccc(C2CCN(C(=O)c3ccc(C#Cc4ccccc4F)o3)CC2)c1", "outcome": "inactive"}
{"smiles": "O=C(O)Cc1cc(I)c(Oc2ccc(O)c(I)c2)c(I)c1", "AC50": "77.3 µM (active)"}
{"smiles": "CCCCCCCCCCCO", "outcome": "inactive"}
